# Calls of active or inactive are those of the source.
# Key:
# [1] = system: Plasmodium falciparum Sir2 (PF13_0152, Sir2A); experiment: pfSir2 binders on small-molecule microarrays, primary screen, biochemical, small-molecule microarray, 635 nm fluorescence (AID 1098); conditions: small-molecule microarray binding, fluorescence 635 nm; higher = more signal;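 note: score merges spot fluorescence intensity with its signal-to-noise ratio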
# [2] = small-molecule microarray binders of probe aDKK1, primary screen, biochemical, biotinylated probe, 635/667 nm fluorescence (AID 1099); conditions: higher = more signal;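 note: score merges 667nm spot fluorescence with signal to noise across triplicate slides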
# [3] = small-molecule microarray binders of probe aCHRDL2, primary screen, biochemical, biotinylated probe, 635/667 nm fluorescence (AID 1100); conditions: higher = more signal
# [4] = splicing luciferase reporter signal modulators, primary screen, spliceosome inhibition project, cell-based, HEK293, splice +/- reporter (AID 1101); conditions: luminescence, 24 h, higher = more signal, called active from +8 up or from −8 down;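 note: HEK293 cells carrying a splicing-competent luciferase reporter gene; test concentration not given here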
# [5] = biological target: Fibroblast growth factor 10 (Homo sapiens) (UniProt O15520); experiment: FGF10 binders on small-molecule microarrays, primary screen, biochemical, small-molecule microarray, 635 nm fluorescence (AID 1102); conditions: FGF10 binding, fluorescence 635 nm, higher = more signal
# [6] = system: glycogen synthase kinase-3 (GSK3A per assay name; protocol says GSK3B); experiment: GSK3 binders on small-molecule microarrays, primary screen, biochemical, small-molecule microarray, 635 nm fluorescence, GSK3A (AID 1103); conditions: small-molecule microarray binding, fluorescence 635 nm; higher = more signal; note: the record names both GSK3A and GSK3B
# [7] = biological target: Epidermal growth factor receptor (Homo sapiens) (UniProt P00533); experiment: EGFR binders on small-molecule microarrays, primary screen, biochemical, small-molecule microarray, 635 nm fluorescence (AID 1104); conditions: EGFR binding, higher = more signal;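 note: score merges 667 nm emission intensity with spot signal to noise over triplicate slides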
# [8] = biological target: Follistatin-related protein 3 (Homo sapiens) (UniProt O95633); experiment: FSTL3 binders on small-molecule microarrays, primary screen, biochemical, small-molecule microarray, 635 nm fluorescence (AID 1105); conditions: FSTL3 binding, higher = more signal;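 note: score merges emission near 667 nm and signal to noise per printed spot across three slides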
# [9] = biological target: Dickkopf-related protein 1 (Homo sapiens) (UniProt O94907); experiment: DKK1 binders on small-molecule microarrays, primary screen, biochemical, small-molecule microarray, 635 nm fluorescence scan (AID 1106); conditions: DKK1 binding, higher = more signal;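 note: score merges emission near 667 nm with signal to noise over three replicate slides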
# [10] = system: Inhibin beta A chain (activin A); experiment: INHBA (activin A) binders on microarrays, primary screen, biochemical, small-molecule microarray, 635 nm fluorescence scan (AID 1107); conditions: small-molecule microarray binding, higher = more signal;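 note: mouse activin A protein probed at 4.33 µg/mL on printed slides; score merges bound-protein fluorescence near 667 nm with spot signal-to-noise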
# [11] = system: Human papillomavirus type 1a protein E7 (residues 44-93); experiment: HPV1a E7 fragment binders on microarrays, primary screen, biochemical, small-molecule microarray, residues 44-93, 635 nm fluorescence (AID 1108); conditions: small-molecule microarray binding, fluorescence 635 nm; higher = more signal;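 note: E7 fragment applied at 1 µg/mL in TBST for 1 h at 4 C; score combines spot fluorescence with its signal to noise ratio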
# [12] = modulators of HCV replicon luciferase signal, primary screen, HCV replication inhibitor project, Huh7 cells, luciferase reporter (AID 1109); conditions: 48 h, higher = more signal;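 note: huh7 hepatoma cells harbouring a luciferase neomycin HCV replicon reporter; luciferase luminescence as measure of HCV replicon replication; test concentration not given here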
# [13] = biological target: Left-right determination factor 2 (Homo sapiens) (UniProt O00292); experiment: LEFTY2 binders on small-molecule microarrays, primary screen, biochemical, small-molecule microarray, 635 nm fluorescence scan (AID 1110); conditions: LEFTY2 binding, higher = more signal
# [14] = biological target: Calmodulin-1 (Homo sapiens) (UniProt P0DP23); experiment: CALM1 binders on microarrays, EGTA buffer, profiling panel, biochemical, small-molecule microarray, Cy5-labelled CALM1 (AID 1111); conditions: Cy5-CALM1 binding fluorescence, higher = more signal;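 note: labelled calmodulin applied in Tris saline Tween buffer holding calcium plus EGTA and DTT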
# [15] = biological target: Calmodulin-1 (Homo sapiens) (UniProt P0DP23); experiment: calcium-bound CALM1 binders on microarrays, profiling panel, artefact control for SMM control-protein annotation, biochemical, small-molecule microarray, Cy5-labelled CALM1, plus calcium (AID 1112); conditions: Cy5-CALM1 binding fluorescence, higher = more signal;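 note: score merges spot fluorescence with signal to noise from triplicate slides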
# [16] = small-molecule microarray binders of probe aWnt5a, primary screen, biochemical, biotinylated probe, 635/667 nm fluorescence (AID 1113); conditions: higher = more signal;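 note: score merges 667 nm fluorescence intensity with signal-to-noise per printed feature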
# [17] = small-molecule microarray binders of probe aShh, primary screen, biochemical, biotinylated probe, 635/667 nm fluorescence (AID 1114); conditions: higher = more signal;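 note: probe is biotin-labelled aShh protein from a stem cell growth factor screen; measures binding of labelled protein to compounds printed on the slide; score merges feature fluorescence at 667 nm with signal-to-noise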
# [18] = small-molecule microarray binders of probe aNog, primary screen, biochemical, biotinylated probe, 635/667 nm fluorescence (AID 1115); conditions: higher = more signal;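 note: probe is biotinylated aNog protein used at 0.15 µg/mL for 1 h at 4 C; z-score combines 667 nm fluorescence of each spot with its signal to noise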
# [19] = biological target: Torsin-1A-interacting protein 1 (Homo sapiens) (UniProt Q5JTV8); experiment: LAP1 binders from COS7 cell lysate, primary screen, small-molecule microarray, 635/667 nm fluorescence (AID 1116); conditions: COS7-hLAP1 lysate binding, 635 nm fluorescence, higher = more signal
# [20] = biological target: Alpha-bungarotoxin (Bungarus multicinctus) (UniProt P60615); experiment: alpha-bungarotoxin binders on microarray, profiling panel, artefact control for SMM control protein annotation, biochemical, small-molecule microarray, Alexa647 label, 635/667 nm fluorescence (AID 1117); conditions: alpha-BTX-A647 binding fluorescence, higher = more signal
# Chain of Alpha-bungarotoxin (Bungarus multicinctus) (P60615 whole entry, looked up): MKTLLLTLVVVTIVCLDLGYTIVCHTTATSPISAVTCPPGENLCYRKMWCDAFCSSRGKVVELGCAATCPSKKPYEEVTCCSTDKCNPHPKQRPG
# Chain of Epidermal growth factor receptor (Homo sapiens) (P00533 whole entry, looked up): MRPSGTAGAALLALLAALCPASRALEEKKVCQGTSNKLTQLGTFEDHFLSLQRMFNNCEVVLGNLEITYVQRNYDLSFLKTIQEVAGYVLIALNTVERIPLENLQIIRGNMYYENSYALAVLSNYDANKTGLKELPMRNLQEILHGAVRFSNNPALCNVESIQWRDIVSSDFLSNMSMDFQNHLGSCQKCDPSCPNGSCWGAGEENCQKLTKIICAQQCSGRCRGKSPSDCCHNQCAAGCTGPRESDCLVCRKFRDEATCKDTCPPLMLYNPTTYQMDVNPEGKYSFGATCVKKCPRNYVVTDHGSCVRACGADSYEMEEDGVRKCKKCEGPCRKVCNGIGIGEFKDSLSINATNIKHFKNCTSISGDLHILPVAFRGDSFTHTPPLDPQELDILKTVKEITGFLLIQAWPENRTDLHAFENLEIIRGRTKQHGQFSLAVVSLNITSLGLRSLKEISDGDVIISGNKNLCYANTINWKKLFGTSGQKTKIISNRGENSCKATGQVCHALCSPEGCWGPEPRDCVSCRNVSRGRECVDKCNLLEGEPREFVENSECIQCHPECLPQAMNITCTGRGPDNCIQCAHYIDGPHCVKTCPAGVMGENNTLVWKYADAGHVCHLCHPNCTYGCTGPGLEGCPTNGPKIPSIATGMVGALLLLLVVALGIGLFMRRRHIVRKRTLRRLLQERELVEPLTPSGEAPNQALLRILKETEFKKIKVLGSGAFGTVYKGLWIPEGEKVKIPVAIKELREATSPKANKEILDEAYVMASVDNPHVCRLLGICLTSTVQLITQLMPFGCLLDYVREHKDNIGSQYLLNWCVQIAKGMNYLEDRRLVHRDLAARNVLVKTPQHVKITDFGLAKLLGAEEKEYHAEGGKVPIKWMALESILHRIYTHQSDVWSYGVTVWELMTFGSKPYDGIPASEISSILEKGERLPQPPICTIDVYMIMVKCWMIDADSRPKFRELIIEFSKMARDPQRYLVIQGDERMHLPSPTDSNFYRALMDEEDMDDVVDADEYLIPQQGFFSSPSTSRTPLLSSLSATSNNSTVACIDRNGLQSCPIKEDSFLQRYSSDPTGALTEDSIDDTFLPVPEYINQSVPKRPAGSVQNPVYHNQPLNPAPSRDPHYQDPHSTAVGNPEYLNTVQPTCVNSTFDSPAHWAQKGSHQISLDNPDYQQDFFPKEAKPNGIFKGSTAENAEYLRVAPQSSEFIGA
# Chain of Torsin-1A-interacting protein 1 (Homo sapiens) (Q5JTV8 whole entry, looked up): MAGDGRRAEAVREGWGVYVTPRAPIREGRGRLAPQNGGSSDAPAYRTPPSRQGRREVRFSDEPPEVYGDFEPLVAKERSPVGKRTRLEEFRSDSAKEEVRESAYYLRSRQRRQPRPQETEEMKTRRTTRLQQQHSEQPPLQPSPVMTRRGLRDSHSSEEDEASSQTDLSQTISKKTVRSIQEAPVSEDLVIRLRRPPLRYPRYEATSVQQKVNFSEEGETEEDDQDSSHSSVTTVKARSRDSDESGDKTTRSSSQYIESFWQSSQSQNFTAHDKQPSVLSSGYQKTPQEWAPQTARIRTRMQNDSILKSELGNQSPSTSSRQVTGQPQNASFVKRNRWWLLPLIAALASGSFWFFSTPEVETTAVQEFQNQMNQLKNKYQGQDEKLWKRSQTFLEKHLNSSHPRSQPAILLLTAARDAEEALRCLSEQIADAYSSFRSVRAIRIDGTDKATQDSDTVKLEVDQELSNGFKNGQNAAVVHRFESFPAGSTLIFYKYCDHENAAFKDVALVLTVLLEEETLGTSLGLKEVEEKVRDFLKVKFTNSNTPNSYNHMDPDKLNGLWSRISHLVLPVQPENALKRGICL
# Chain of Left-right determination factor 2 (Homo sapiens) (O00292 whole entry, looked up): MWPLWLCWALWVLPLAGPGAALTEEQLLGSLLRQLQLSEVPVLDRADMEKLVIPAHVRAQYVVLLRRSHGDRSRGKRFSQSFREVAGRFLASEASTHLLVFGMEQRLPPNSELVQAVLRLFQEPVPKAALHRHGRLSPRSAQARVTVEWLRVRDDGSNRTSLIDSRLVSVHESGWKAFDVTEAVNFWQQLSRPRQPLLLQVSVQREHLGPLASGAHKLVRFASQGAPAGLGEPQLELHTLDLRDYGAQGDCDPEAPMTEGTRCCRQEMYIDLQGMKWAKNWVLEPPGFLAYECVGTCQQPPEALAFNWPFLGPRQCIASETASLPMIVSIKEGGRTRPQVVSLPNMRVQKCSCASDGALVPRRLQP
# Chain of Fibroblast growth factor 10 (Homo sapiens) (O15520 whole entry, looked up): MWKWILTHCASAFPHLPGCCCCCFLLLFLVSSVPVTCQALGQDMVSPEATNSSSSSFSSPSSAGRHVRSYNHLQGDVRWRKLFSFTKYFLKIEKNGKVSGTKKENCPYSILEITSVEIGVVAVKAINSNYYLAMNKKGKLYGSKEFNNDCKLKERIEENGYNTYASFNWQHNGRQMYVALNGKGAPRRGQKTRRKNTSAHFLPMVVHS
# Chain of Follistatin-related protein 3 (Homo sapiens) (O95633 whole entry, looked up): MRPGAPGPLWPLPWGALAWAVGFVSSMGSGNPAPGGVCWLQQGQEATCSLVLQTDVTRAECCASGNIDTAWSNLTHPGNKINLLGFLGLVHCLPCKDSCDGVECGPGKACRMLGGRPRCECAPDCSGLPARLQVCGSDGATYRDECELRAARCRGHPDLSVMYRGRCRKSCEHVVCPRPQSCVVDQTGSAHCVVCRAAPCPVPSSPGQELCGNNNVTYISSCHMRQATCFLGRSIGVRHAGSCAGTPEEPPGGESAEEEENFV
# Chain of Dickkopf-related protein 1 (Homo sapiens) (O94907 whole entry, looked up): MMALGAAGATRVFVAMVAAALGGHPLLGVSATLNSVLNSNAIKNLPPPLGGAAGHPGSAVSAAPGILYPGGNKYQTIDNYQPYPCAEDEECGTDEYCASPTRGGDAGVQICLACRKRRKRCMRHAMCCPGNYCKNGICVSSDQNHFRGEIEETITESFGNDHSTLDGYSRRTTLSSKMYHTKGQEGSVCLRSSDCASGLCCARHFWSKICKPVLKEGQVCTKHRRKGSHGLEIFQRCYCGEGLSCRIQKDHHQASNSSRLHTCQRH
Structure (SMILES),composite z-score [1],composite z-score [2],composite z-score [3],z-score [4],composite z-score [5],composite z-score [6],composite z-score [7],composite z-score [8],composite z-score [9],composite z-score [10],composite z-score [11],z-score [12],composite z-score [13],composite z-score [14],composite z-score [15],composite z-score [16],composite z-score [17],composite z-score [18],composite z-score [19],composite z-score [20]
Nc1cc(Br)ccc1C(=O)O,-0.0113,0.149,-0.155,-0.00991 (inactive),0.339,0.285,0.029,0.111,0.241,0.0301,-0.0633,-0.518,0.285,0.955,0.885,-0.0045,-0.0626,0.0558,0.0546,1.39
CCCCCCCCCCC(O)C1C=CC2C(=O)N(C)C(=O)C2N1Nc1cc(OC)c(OC)c(OC)c1 (stereo not given),1.05,0.571,0.858,0.271 (inactive),-0.471,-1.29,-0.637,-1.29,-0.939,1.18,-0.298,-2.01,-1.11,1.82,1.39,-0.0529,-0.0398,0.837,-0.232,0.229
[N-]=[N+]=NCc1ccccc1C[C@]1(C(=O)N2CCOCC2)COC(c2ccc(OCCCO)cc2)=N1,0.947,1.05,1.05,-0.363 (inactive),0.396,0.935,-0.505,0.0724,-0.921,0.983,1.01,-1.54,-0.305,2.35,0.822,0.168,0.0326,1.87,2.22,0.326
Cc1cccc([C@H]2C[C@H]3C(I)=C[C@@H]2C(=O)[C@]32CO2)c1,-0.636,-0.251,0.154,-1.48 (inactive),0.575,-0.499,-0.0512,0.445,0.125,1.03,-0.998,-1.94,0.0047,-0.542,-0.271,-0.141,-0.345,-0.0381,-0.0258,0.132
[N-]=[N+]=Nc1ccccc1C[C@]1(C(=O)O)N=C(c2ccc(OCCCO)cc2)O[C@H]1c1ccccc1N=[N+]=[N-],0.944,1.06,1.12,-1.55 (inactive),0.445,1.06,0.342,0.546,-0.0824,0.884,0.99,-1.02,0.282,2.1,0.923,0.0859,-0.0263,2,1.5,1.22
C=CCC(OC(C)=O)[C@@H]1[C@@H](N(Cc2ccc(-c3cccc(C(F)(F)F)c3)o2)C(=O)c2ccc(C)cc2)c2cc(OCCCO)ccc2N1C(=O)Cc1ccc(OC)cc1 (stereo not given in full),1.1,-0.145,-0.0583,-0.0858 (inactive),-0.0938,-0.808,-0.0424,0.345,0.0682,0.975,-0.918,-0.466,-0.115,-0.697,-1.06,0.0327,-0.439,-0.565,0.163,-0.056
COC(=O)[C@@]1(Cc2ccc(F)cc2)[C@H]2c3cc(C(=O)N(C)C)n(Cc4c(CO)[nH]cc(C)c4=O)c3C[C@H]2CN1C(=O)c1ccccc1,-0.0424,0.617,0.721,-0.73 (inactive),0.663,-0.271,0.0656,-0.217,-0.12,0.693,-0.275,-0.573,-0.104,0.263,-0.184,0.0375,0.649,1.38,1.16,0.0084
[N-]=[N+]=NCc1ccccc1[C@@H]1OC(c2ccc(OCCCO)cc2)=N[C@]1(Cc1ccccc1N=[N+]=[N-])C(=O)NCCN1CCOCC1,1.54,0.251,0.851,-0.312 (inactive),1.51,1.34,0.218,1.23,0.331,0.533,1.4,-1.66,0.466,0.969,0.0714,0.0944,-0.0289,0.597,0.495,0.446
CC(=O)NCCCC[C@@H]1NC(=O)[C@H]2C[C@@H](C(=O)NCCCCCNC(=O)CS)[C@@H](c3cccc(OCCO)c3)N2C1=O,1.52,-0.136,0.441,-0.293 (inactive),0.349,0.552,0.39,0.397,0.607,0.469,0.0676,0.217,0.0794,0.232,0.202,-0.157,-0.147,-0.158,0.868,0.389
COCCCNC(=O)[C@@]1(Sc2ccc(C)cc2)CC(=O)N(C(C)C)[C@@H]1c1ccc(CO)cc1I,1.03,-0.0358,0.836,-2.25 (inactive),-0.0668,-0.0859,-0.839,-0.665,-1.12,0.978,1.27,-3.44,-0.327,-0.0081,-0.0868,-0.096,-0.291,-0.289,0.722,0.487
CN1C(=O)C2C(C1=O)C1C=C(CCCO)C2C(c2cccs2)N1Cc1cc2c(cc1Br)OCO2 (stereo not given),0.989,0.738,0.377,-0.139 (inactive),0.922,1.34,0.424,1.49,0.373,1.51,1.44,-1.22,0.772,1.89,0.658,0.184,0.131,-0.373,2.29,1.7

# Source: PubChem BioAssay
